Results from PubChem BioAssay (EPA / NIEHS).
The source made the active and inactive calls. Rule for the calls: active = hit-call score of the fitted dose curve at least 0.9, where 1 is the maximum; inactive = score below 0.9.

assay: CCTE_Harrill_HTTr_Apoptosis_MCF7: CCTE's 6-hour Apoptosis Assessment for the High-Throughput Transcriptomics (HTTr) Platform, in MCF-7 cells cultured in DMEM + 10% fetal bovine serum, Harrill Lab (AID 2284011)
From the text: This is a cell-based assay that evaluates apoptosis using high content imaging to evaluate activation of caspase-3/7 using the CellEvent Caspase 3/7 Green detection reagent in 384-well format.One of seven assay components measured from the CCTE_Harrill_HTTr_Apoptosis assay. This was part of a full screening experiment. This is a cell-based assay that evaluates apoptosis in MCF-7 cells cultured in DMEM + 10% fetal bovine serum. High content imaging is used to evaluate activation of caspase-3/7 using the CellEvent Caspase 3/7 Green detection reagent. Measurements are taken at 6 hours after chemical dosing in 384-well format.The assay component endpoint CCTE_Harrill_HTTr_Apoptosis_MCF7 was analyzed with bidirectional fitting relation to DMSO as the negative control and baseline of activity. Using a type of viability reporter, gain-of-signal activity can be used to evaluate activation of caspase-3/7 using the CellEvent Caspase 3/7 Green detection reagent to understand changes in apoptosis. To generalize the intended target to other relatable targets, this assay endpoint is annotated to cell cycle, where the subfamily is apoptosis.
Chemicals were tested in MCF7 cells in an eight point dilution series with a six hour exposure duration.

| SMILES | outcome |
| --- | --- |
| CCCCN(CCCC)SN(C)C(=O)Oc1cccc2c1OC(C)(C)C2 | inactive |
| CCOC(=O)c1ccccc1C(=O)OCC | inactive |
| [N-]=[N+]=[N-] | inactive |
| ClC1=C(Cl)C2(Cl)C3C(Cl)C(Cl)CC3C1(Cl)C2(Cl)Cl (stereo not given) | inactive |
| Nc1ccc([N+](=O)[O-])cc1Cl | inactive |
| N#Cc1ccc(O)cc1 | inactive |
| CCOS(=O)(=O)OCC | inactive |
| c1ccc2c(c1)Nc1ccccc1S2 | inactive |
| CCOc1ccc(C(C)(C)COCc2cccc(Oc3ccccc3)c2)cc1 | inactive |
| ClC(Cl)=C(c1ccc(Cl)cc1)c1ccccc1Cl | inactive |
| CC(Cl)(Cl)C(=O)O | inactive |
| Nc1ccc2ccccc2c1 | inactive |
| c1ccc(OP(Oc2ccccc2)Oc2ccccc2)cc1 | inactive |
| Cc1ccc(O)cc1C | inactive |
| CC(C)(C)c1ccc(O)cc1 | inactive |
| CC(C)(C)N(NC(=O)c1ccc(Cl)cc1)C(=O)c1ccccc1 | inactive |
| CC(Cc1ccc(OCC(=O)O)cc1)NCC(O)c1csc(C(F)(F)F)n1 (stereo not given) | inactive |
| Nc1ccc(Cl)cc1 | inactive |
| CCCN(CCC)c1c([N+](=O)[O-])cc(C(C)C)cc1[N+](=O)[O-] | inactive |
| CCCCC(CC)COC(=O)c1c(Br)c(Br)c(Br)c(Br)c1C(=O)OCC(CC)CCCC (stereo not given) | inactive |

| SMILES | outcome |
| --- | --- |
| ClC(Cl)c1ccccc1 | inactive |
| OCC1CO1 (stereo not given) | inactive |
| c1nc[nH]n1 | inactive |
| CCC1(c2ccccc2)C(=O)N=C(O)NC1=O (stereo not given) | inactive |
| Cc1ccc(N)cc1N | inactive |
| O=P(OCC(Br)CBr)(OCC(Br)CBr)OCC(Br)CBr (stereo not given) | inactive |
| O=S(=O)(c1ccc(O)cc1)c1ccc(O)cc1 | inactive |
| c1ccc2c(c1)sc1ccccc12 | inactive |
| O=C(O)C(Cl)Cl | inactive |
| CCOP(=S)(OCC)SCSc1ccc(Cl)cc1 | inactive |
| Nc1ccc(Sc2ccc(N)cc2)cc1 | inactive |
| CCNc1nc(Cl)nc(NC(C)(C)C)n1 | inactive |
| O=[N+]([O-])c1ccccc1 | inactive |
| CN(C)C(=O)Cl | inactive |
| O=P1(N(CCCl)CCCl)NCCCO1 (stereo not given) | inactive |
| Cc1cccc(N)c1 | inactive |
| CCCCOCC1CO1 (stereo not given) | inactive |
| O=P(Oc1ccccc1)(Oc1ccccc1)Oc1ccccc1 | inactive |
| C/C(=N\NC(=O)Nc1cc(F)cc(F)c1)c1ncccc1C(=O)O | inactive |
| CCOP(=S)(NC(C)C)Oc1ccccc1C(=O)OC(C)C (stereo not given) | inactive |
